From PubChem BioAssay (Tox21)
Inconclusive results are not listed. A call without a number means that no potency is given here. The source holds several records for some structures; these can differ, active in one and inactive in another. The source made the active and inactive calls. Unless noted, calls follow the shape of the dose curve; as a rule, active = well fitted curve in the direction sought with a large enough effect in the repeat runs; inconclusive = weak or mixed curves; inactive = no such curve, though single readings can be large; an effect the other way counts as inactive or inconclusive.

Tests used:
[1] = qHTS assay to identify small molecule agonists of the RXR signaling pathway - cell viability counter screen (AID 1159529);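 also: HEK 293T cells carrying an RXR-alpha UAS beta-lactamase reporter; series mostly up to about 77 µM; nearly all actives have a fitted effect of over 50% in size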
How it was run: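 Tox21 10K compounds were tested for cytotoxicity against GeneBLAzer RXR-alpha HEK 293T cells grown in 2% charcoal-stripped FBS. Exposure lasted 16 hr at 37 C, 5% CO2; viability read by CellTiter-Glo luminescence.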

[2] = qHTS assay to identify small molecule antagonists of the retinoid acid receptor (RAR) signaling pathway - cell viability counter screen (AID 1159551); also: nearly all actives have a fitted effect of over 35% in size
How it was run: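 Luminescent ATP quantitation (CellTiter-Glo) gave cell viability in C3RL4 cells exposed to test chemicals for 6 h at 37 C alongside 1 uM final retinol.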

[3] = qHTS assay to identify small molecule antagonists of the estrogen related receptor (ERR) signaling pathway from Tox21 library - cell viability counter screen (AID 1224834); also: nearly all actives have a fitted effect of over 30% in size; also: potency is read from the fitted curve at half-maximal effect
How it was run: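 Fluorescence from CellTiter-Fluor gives the viability read-out, taken 30 min after reagent addition. Before that, ERR cells seeded 6 h earlier were incubated with compounds for 17.5 h at 37 C.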

[4] = biological target: Luciferin 4-monooxygenase (Photinus pyralis) (UniProt P08659); experiment: qHTS assay to identify small molecule inhibitors of firefly luciferase (AID 1224835); also: series mostly up to about 120 µM; nearly all actives have a fitted effect of over 25% in size
Luciferin 4-monooxygenase (Photinus pyralis), sequence (P08659 whole entry, looked up): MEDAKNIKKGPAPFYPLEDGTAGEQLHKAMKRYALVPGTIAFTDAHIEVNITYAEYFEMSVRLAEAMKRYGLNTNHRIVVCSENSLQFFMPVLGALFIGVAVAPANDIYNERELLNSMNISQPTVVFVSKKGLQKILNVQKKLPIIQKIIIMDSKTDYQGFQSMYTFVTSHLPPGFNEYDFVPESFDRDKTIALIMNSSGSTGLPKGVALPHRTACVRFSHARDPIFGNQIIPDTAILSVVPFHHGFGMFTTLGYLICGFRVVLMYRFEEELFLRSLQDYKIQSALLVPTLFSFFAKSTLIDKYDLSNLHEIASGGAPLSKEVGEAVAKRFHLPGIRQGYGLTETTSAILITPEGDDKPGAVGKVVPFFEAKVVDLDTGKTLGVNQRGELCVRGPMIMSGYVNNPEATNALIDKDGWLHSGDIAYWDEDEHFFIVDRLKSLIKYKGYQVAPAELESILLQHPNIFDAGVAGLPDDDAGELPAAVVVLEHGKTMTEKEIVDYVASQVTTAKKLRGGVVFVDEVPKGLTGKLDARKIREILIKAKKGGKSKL
How it was run: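 Biochemical qHTS: compounds run as interplate titrations against purified firefly enzyme, with D-luciferin and ATP each at its KM concentration. Light output recorded by CCD imaging.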

[5] = qHTS assay to identify small molecule agonists of the constitutive androstane receptor (CAR) signaling pathway - cell viability counter screen (AID 1224836); also: series mostly up to about 92 µM; nearly all actives have a fitted effect of over 45% in size
How it was run: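 Fluorescence from CellTiter-Fluor indicates live cells after 23 h exposure. The human hepatoma line expresses hCAR and a CYP2B6-2.2kb reporter. Incubation medium contains 0.75 uM PK11195 (final).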

[6] = qHTS assay to identify small molecule antagonists of the constitutive androstane receptor (CAR) signaling pathway - cell viability counter screen (AID 1224837); also: nearly all actives have a fitted effect of over 45% in size; also: potency is read from the fitted curve at half-maximal effect
How it was run: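 HepG2-CYP2B6-hCAR cells, 2500/well, 4 hr pre-incubation; compound titration, 15 conc.; CITCO 50 nM final; 23 hr, 37 C/5% CO2; CellTiter-Fluor, fluorescence intensity.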

[7] = biological target: Nuclear receptor subfamily 1 group I member 3 (Homo sapiens) (UniProt Q14994); experiment: qHTS assay to identify small molecule antagonists of the constitutive androstane receptor (CAR) signaling pathway (AID 1224838);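 also: HepG2 cells stably expressing hCAR with CYP2B6 luciferase reporter stimulated by CITCO; nearly all actives have a fitted effect of over 40% in size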; also: potency is read from the fitted curve at half-maximal effect
Nuclear receptor subfamily 1 group I member 3 (Homo sapiens), sequence (Q14994 whole entry, looked up): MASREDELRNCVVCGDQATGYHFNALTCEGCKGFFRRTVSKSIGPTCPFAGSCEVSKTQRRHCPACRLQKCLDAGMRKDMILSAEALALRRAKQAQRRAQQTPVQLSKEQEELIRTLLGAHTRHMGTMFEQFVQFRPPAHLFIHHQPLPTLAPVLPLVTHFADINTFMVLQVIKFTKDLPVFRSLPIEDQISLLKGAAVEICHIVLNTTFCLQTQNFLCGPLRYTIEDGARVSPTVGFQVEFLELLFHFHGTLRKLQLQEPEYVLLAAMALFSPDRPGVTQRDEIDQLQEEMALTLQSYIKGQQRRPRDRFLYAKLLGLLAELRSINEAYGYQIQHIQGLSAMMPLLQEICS
How it was run: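 HepG2-CYP2B6-hCAR cells; 4 h pre-incubation; cpd (15 conc) + CITCO 50 nM final; 24 h, 37 C/5% CO2; ONE-Glo, luminescence.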

[8] = qHTS assay to identify small molecule antagonists of the estrogen related receptor signaling pathway with the pleiotropic PPARgamma coactivator (PGC) from Tox21 10K library (AID 1224841; call rule not given here; also: series mostly up to about 92 µM; actives are mostly falling curves and most rising ones were filed inactive; nearly all actives have a fitted effect of over 50% in size)
How it was run: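 PGC/ERR cell line, 2,000 cells/well; 6 h pre-incubation 37 C/5% CO2; compounds (DMSO) pinned in; 18 h, 37 C; One-Glo, 30 min RT; luminescence.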

[9] = biological target: Thyrotropin receptor (Homo sapiens) (UniProt P16473); experiment: qHTS assay to identify small molecule agonists of the thyroid stimulating hormone receptor (TSHR) signaling pathway (AID 1224843; calls by dose curve; also: nearly all actives have a fitted effect of over 45% in size)
Thyrotropin receptor (Homo sapiens), sequence (P16473 whole entry, looked up): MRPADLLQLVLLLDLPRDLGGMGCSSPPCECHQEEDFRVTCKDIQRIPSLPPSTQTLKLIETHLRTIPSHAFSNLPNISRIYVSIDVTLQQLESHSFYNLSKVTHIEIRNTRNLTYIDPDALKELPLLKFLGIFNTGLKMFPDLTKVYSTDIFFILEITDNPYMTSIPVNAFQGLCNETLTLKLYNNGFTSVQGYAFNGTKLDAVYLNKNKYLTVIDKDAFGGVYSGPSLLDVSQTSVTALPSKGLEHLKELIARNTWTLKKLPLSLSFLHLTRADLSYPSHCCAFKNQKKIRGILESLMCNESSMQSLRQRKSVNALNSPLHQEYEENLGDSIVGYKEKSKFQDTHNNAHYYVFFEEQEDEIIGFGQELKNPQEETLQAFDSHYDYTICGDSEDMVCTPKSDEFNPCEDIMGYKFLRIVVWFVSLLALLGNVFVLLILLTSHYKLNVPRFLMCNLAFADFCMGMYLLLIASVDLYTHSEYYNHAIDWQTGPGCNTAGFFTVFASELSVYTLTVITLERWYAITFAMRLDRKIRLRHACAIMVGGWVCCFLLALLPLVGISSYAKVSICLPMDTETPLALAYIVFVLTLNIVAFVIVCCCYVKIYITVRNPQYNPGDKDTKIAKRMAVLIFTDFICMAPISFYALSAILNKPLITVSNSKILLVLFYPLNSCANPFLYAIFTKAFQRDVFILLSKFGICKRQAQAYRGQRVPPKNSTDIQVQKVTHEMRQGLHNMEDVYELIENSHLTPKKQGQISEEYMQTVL
How it was run: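 Steps: seed 800 TSHR-HEK293 cells per well; add test compound and hold 30 min at ambient temperature; dispense cAMP-d2 then anti-cAMP cryptate; incubate 1 h at ambient; measure fluorescence intensity.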

[10] = qHTS assay to identify small molecule agonists of the retinoic acid receptor (RAR) signaling pathway (AID 1159553)
How it was run: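 Luminescence from a RARE-driven luciferase reporter in C3RL4 cells served as the read-out, measured after 30 min with detection reagent at room temperature. Compounds in DMSO were applied for 6 hr at 37 C following overnight seeding.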

[11] = qHTS assay to identify small molecule antagonists of the estrogen related receptor signaling pathway with the pleiotropic PPARgamma coactivator (PGC) from Tox21 10K library - cell viability counter screen (AID 1224840; active = well fitted cell-killing curve with a large enough effect in the repeat runs, not every such curve was filed as active; also: nearly all actives have a fitted effect of over 40% in size)
How it was run: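 PGC/ERR cells, 2,000/well; 6 h pre-incubation 37 C/5% CO2; cpd in DMSO via pin tool; 17.5 h 37 C; CellTiter-Fluor, 30 min; fluorescence.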

[12] = qHTS assay to identify small molecule agonists of the estrogen related receptor signaling pathway with the pleiotropic PPARgamma coactivator (PGC) from Tox21 10K library (AID 1224842); also: nearly all actives have a fitted effect of over 15% in size
How it was run: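 PGC/ERR reporter cell line, 2,000 cells per well, incubated 6 h at 37 C before 23 nL compound in DMSO was added. After 18 h at 37 C, One-Glo luminescence read following 30 min at room temperature.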

[13] = qHTS assay to identify small molecule antagonists of the retinoic acid receptor (RAR) signaling pathway (AID 1159552; also: nearly all actives have a fitted effect of over 50% in size; also: potency is read from the fitted curve at half-maximal effect)
How it was run: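 Overnight-plated C3RL4 reporter cells get compound, then retinol to 1 uM final; plates sit 6 hr at 37 C, 5% CO2. A luciferase reagent is added and light output recorded after 30 min at room temperature.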

[14] = biological target: Nuclear receptor subfamily 1 group I member 3 (Homo sapiens) (UniProt Q14994); experiment: qHTS assay to identify small molecule agonists of the constitutive androstane receptor (CAR) signaling pathway (AID 1224839); also: nearly all actives have a fitted effect of over 15% in size; also: potency is read from the fitted curve at half-maximal effect
How it was run: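 Stable hCAR/CYP2B6-2.2kb HepG2 line in DMEM with 10% FBS; compounds (15 concentrations) and 0.75 uM PK11195 final, 24 h at 37 C/5% CO2, then ONE-Glo luminescence after 30 min.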

SMILES	Potency [1]	Potency [2]	Potency [3]	Potency [4]	Potency [5]	Potency [6]	Potency [7]	Potency [8]	Potency [9]	Potency [10]	Potency [11]	Potency [12]	Potency [13]	Potency [14]
CCCC(C)(COC(N)=O)COC(=O)NC(C)C (stereo not drawn)	inactive	inactive	inactive	inactive	inactive	inactive	inactive	inactive	inactive	–	–	–	–	–
CN1CC[C@]23c4c5ccc(O)c4O[C@H]2[C@@H](O)C=C[C@H]3[C@H]1C5	inactive	inactive	inactive	inactive	inactive	inactive	inactive	–	inactive	inactive	inactive	inactive	–	–
CC(C)(C#N)C(C)(C)C#N	inactive	inactive	inactive	inactive	inactive	inactive	inactive	inactive	–	–	inactive	inactive	–	–
O=C(Cl)OCCOCCOC(=O)Cl	inactive	–	inactive	inactive	inactive	inactive	30.6 µM (active)	inactive	inactive	inactive	inactive	inactive	12.2 µM (active)	inactive
CC[N+]1(C)CCCC(OC(=O)C(O)(c2ccccc2)c2ccccc2)C1 (stereo not drawn)	inactive	–	inactive	inactive	inactive	inactive	inactive	–	inactive	inactive	–	–	–	inactive
Cc1nc2ccccc2c(=O)n1-c1ccccc1Cl	inactive	–	21.2 µM (active)	inactive	–	16.9 µM (active)	inactive	inactive	–	inactive	–	inactive	inactive	inactive
CC(C)[C@@H](C(=O)O[C@@H](C#N)c1cccc(Oc2ccccc2)c1)c1ccc(Cl)cc1	inactive	–	inactive	inactive	inactive	inactive	–	–	–	–	inactive	–	–	19.6 µM (active) and inactive
CC(C)C1(C)N=C(c2ncccc2C(=O)O)NC1=O (stereo not drawn)	inactive	–	inactive	inactive	inactive	inactive	inactive	–	inactive	–	inactive	–	–	–
CCOC(=O)c1cncn1C(C)c1ccccc1 (stereo not drawn)	–	inactive	inactive	inactive	inactive	inactive	inactive	inactive	inactive	inactive	inactive	–	inactive	–
C=CC(=O)NC(C)(C)CC(C)=O	–	inactive	inactive	inactive	inactive	inactive	inactive	–	–	inactive	inactive	–	inactive	inactive
CCC[N+](CCC)(CCC)CCC	inactive	–	inactive	inactive	inactive	inactive	inactive	–	–	inactive	inactive	inactive	–	inactive
